Structures are written as SMILES. In all, about 360,000 compounds went through this assay and about 3,000 (0.83%) were called active. The sample holds actives, similar compounds and a random draw of the others, so the mix is not that of the screen. A number with no mark means an inactive call. No stated cut-off is given here; in the data, active means inhibition above about 50%; inactive means the rest.

Chain of DNA (cytosine-5)-methyltransferase 1 (Homo sapiens) (P26358 504-1616 limits assumed): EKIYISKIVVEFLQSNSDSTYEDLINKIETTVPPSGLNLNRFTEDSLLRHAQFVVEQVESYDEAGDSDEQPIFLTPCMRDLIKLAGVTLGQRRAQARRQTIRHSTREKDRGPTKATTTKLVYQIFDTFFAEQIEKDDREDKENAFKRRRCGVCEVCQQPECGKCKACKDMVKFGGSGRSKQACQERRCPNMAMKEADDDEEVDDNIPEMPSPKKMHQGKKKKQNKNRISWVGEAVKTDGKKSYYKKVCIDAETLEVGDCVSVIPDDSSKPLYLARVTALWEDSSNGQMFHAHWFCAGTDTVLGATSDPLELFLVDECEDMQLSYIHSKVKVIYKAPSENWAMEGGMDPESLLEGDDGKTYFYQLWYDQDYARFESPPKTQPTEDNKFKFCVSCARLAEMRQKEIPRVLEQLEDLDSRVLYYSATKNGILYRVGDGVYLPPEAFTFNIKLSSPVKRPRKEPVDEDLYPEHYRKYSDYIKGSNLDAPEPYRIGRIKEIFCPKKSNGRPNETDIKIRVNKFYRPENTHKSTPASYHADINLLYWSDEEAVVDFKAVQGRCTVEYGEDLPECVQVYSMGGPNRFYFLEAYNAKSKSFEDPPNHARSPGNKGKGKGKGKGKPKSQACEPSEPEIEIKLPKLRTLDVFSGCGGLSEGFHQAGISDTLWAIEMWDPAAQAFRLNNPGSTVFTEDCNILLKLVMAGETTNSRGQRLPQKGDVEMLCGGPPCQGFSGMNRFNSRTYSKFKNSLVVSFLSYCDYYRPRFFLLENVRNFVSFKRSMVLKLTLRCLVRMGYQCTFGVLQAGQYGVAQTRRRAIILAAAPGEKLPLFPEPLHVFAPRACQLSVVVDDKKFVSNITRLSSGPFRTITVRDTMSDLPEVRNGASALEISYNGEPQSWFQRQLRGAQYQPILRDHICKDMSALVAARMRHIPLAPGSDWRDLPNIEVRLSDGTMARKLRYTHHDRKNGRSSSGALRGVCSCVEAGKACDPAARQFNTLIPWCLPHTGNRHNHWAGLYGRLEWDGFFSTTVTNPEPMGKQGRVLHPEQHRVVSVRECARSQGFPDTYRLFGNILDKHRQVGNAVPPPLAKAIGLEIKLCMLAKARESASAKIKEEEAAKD

The assay has as its target DNA (cytosine-5)-methyltransferase 1 (Homo sapiens) (UniProt P26358). The assay can be described thus: inhibition of DNA methyltransferase DNMT1 – biochemical, molecular beacon, fluorescence, HinP1I cleavage, uHTS, primary screen (AID 588458). To be noted: at 10 µM, hits give high values.
With `COc1cccc(C=CC(=O)C=CC=Cc2ccccc2)c1`, the inhibition (reported as % activation of signal) is 13.2%. In the case of `O=C1COc2ccc(NC(=O)N3CCN(c4ccc(F)cc4)CC3)cc2N1`, the inhibition (reported as % activation of signal) is -6.06%. To `CCOc1ccc2[nH]c(=S)sc2c1` belongs 0.55%. `CC(C)CC(CCc1ccccc1)OS(N)(=O)=O` (stereo not given): the inhibition (reported as % activation of signal) was 4.1%. As to `COc1cccc(-n2c(N)cc(=O)nc2SCC(=O)Nc2cc(C)on2)c1`, the inhibition (reported as % activation of signal) was 0.03%. The value for `CC(C(=O)Nc1ccc(O)c(C(=O)O)c1)N1C(=O)/C(=C/c2cccs2)SC1=S` (stereo not given) was -9.71%; that for `COc1cc(CC(=O)N2CCC(n3nccc3NC(=O)C3CC3)CC2)cc(OC)c1OC` was 0.88%; that for `CCOC(=O)c1c(C)[nH]c(C)c1C(=O)CSc1nc(N)cc(N)n1` was -17.2%. The value for `CCOc1cc(/C=C/C(=O)OCC(=O)NCCN2C(=O)CSC2=O)ccc1OCC(C)C` was 8.03%; that for `Cc1csc(OCC(=O)Nc2ccc(C)c(C)c2)n1` was -0.47%; that for `CC(=O)NCCc1ccc(S(=O)(=O)N(C)C2CCS(=O)(=O)C2)cc1` (stereo not given) was 0.81%. To `CC(C)NC(=O)NC(=O)COC(=O)c1ccc(NC(=O)CC#N)cc1` belongs -1.52%; to `O=C1/C(=C\c2ccc([N+](=O)[O-])cc2)CS(=O)(=O)C/C1=C/c1ccc([N+](=O)[O-])cc1`, 101% (active). On to `CC(C)C1CC2=C(C(=O)OC(C)(C)O2)C(c2ccc(F)cc2)O1` (stereo not given), for which the inhibition (reported as % activation of signal) was 0.41%. For the molecule `COc1ccc(S(=O)(=O)N2CCCCC2c2cc(C(=O)NCc3ccc(F)cc3)no2)cc1` (stereo not given), the inhibition (reported as % activation of signal) is 6.18%. To `O=C(COC(=O)CNS(=O)(=O)c1ccc(F)c(F)c1F)NC1CCCC1` belongs 1.29%; to `CCN1C(=O)c2cccc3c(N)ccc1c23`, 51.2% (active). The value for `CCOC(=O)c1c(NC(=O)CSc2nccc(=O)[nH]2)sc(C)c1C` was 0.32%; that for `COc1ccc(Cc2nnc(NC(=O)Cc3cccs3)s2)cc1` was 113% (active); that for `COc1ccc(S(=O)(=O)N2CCC(C(=O)OCC(=O)c3ccccc3)CC2)cc1[N+](=O)[O-]` was 6.89%. The value for `O=C(NCCCN1CCOCC1)c1ccccc1NS(=O)(=O)c1ccc(F)cc1` was 0.01%; that for `CCCn1c(C)cc(/C=C(\C#N)C(=O)OCC(=O)Nc2cc(OC)c(OC)c(OC)c2)c1C` was -3.49%.

On to `O/N=C1\CC2(Cc3nonc31)OCCO2`, for which the inhibition (reported as % activation of signal) is 77.1% (active).

Take `O=C(COC(=O)/C=C/c1cccc(Cl)c1)NCCc1ccccc1`: the inhibition (reported as % activation of signal) is -1.37%. The value for `COc1ccc2[nH]c3nc(SCC(=O)NC4CC4)nnc3c2c1` was 2.16%; that for `Cc1ccc(S(=O)(=O)N2CCN=C2SCc2c(F)cccc2Cl)cc1` was -1.13%. On to `Cc1ccc(C(=O)O)cc1-c1ccc(/C=C2\SC(=O)N(CC(=O)Nc3ccc4c(c3)OCO4)C2=O)o1`, for which the inhibition (reported as % activation of signal) was 12.5%. The value for `CC(=O)Nc1ccc(Sc2ccccc2C(=O)N2CCCC2)cn1` was -0.06%; that for `Nc1cc2c(cc1Br)-c1ccc(F)cc1C2=O` was 71.6% (active); that for `N/C(=N\S(=O)(=O)c1cc(C(F)(F)F)cc(C(F)(F)F)c1)c1cccs1` was 3.6%. To `CC(C)(C)n1nc(Cc2cccc3ccccc23)c(C#N)c1N` belongs 3.39%; to `O=C(CN1CCN(S(=O)(=O)c2cccc(Cl)c2)CC1)N1CCCCC1`, -1.19%. With `COc1ccc(C(=O)/C=C/c2ccc(-c3ccccc3)cc2)cc1CSCC(=O)O`, the inhibition (reported as % activation of signal) is 56% (active). To `C=CCC[C@H](Cc1ccc(F)cc1)C(=O)OC[C@@H](Cc1c[nH]c2ccccc12)NC(=O)[C@H](CC=C)CC(=O)N[C@H](CO)Cc1ccccc1` belongs 4.02%. To `Cc1nnc(SCC2=C(C(=O)O)N3C(=O)C(NC(=O)Cn4nc(C)c(Cl)c4C)C3SC2)s1` (stereo not given) belongs 2.36%; to `O=C1NCC(Nc2ccccc2)C(=O)N1` (stereo not given), 0.4%; to `O=C(NCc1ccco1)C1CCCN(S(=O)(=O)c2cnc[nH]2)C1` (stereo not given), -1.66%. The value for `COCCNC(=O)CCCn1c(=O)c2ccccc2n(Cc2cccc([N+](=O)[O-])c2)c1=O` was -1.32%; that for `NNc1cccc(C=Cc2ccccc2)cc1=O` was 75.5% (active).

With `COc1cc(C2C3=C(CCCC3=O)OC3=C2C(=O)CCC3)ccc1OCC(=O)Nc1ccccc1`, the inhibition (reported as % activation of signal) is -1.83%.

Take `COc1cccc(NC(=O)CSc2nccn(-c3ccc4c(c3)OCCO4)c2=O)c1`: the inhibition (reported as % activation of signal) was 0.94%. The value for `O=C(CN1CCOCC1)N/N=C/c1ccc(-c2ccc(Br)cc2)o1` was -2.15%; that for `CC(C)(C(=O)N1CCC1(C)C(=O)NS(=O)(=O)c1ccc(Br)cc1)c1ccccc1` (stereo not given) was 1.25%; that for `COC(=O)Nc1nc2ccc(Sc3ccccc3)cc2[nH]1` was 23.1%. To `CC(=O)Nc1ccc(Nc2c3ccccc3nc3ccccc23)cc1` belongs 57.2% (active).
